Compounds with a hit are over-represented: about 31% of the library has one in this group of screens.
CYP2C9 inhib – blockers of cytochrome P450 2C9 activity – biochemical, luminescence, ADME assay, primary screen. P11712. actives 20% (n = 96,000). CYP2C9 Supersomes, luciferin-H conversion. inhibition, % at 5 µM;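 active = blocking of liver enzyme CYP2C9 beyond about 50% at 5 µM, limit read from the data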
CYP2C19 inh – blockers of cytochrome P450 2C19 activity – biochemical, luminescence, ADME assay, primary screen. P33261. CYP2C19 Supersomes, luciferin-H EGE luminescence, 30 min. inhibition, % at 5 µM. actives 21% (n = 96,000). AID 778, 2007;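 active = CYP2C19 inhibition above a set limit at 5 µM in the primary screen, cut at about 50% in these data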
CYP2C9 activ – human CYP2C9 activators, primary screen, biochemical, luminescence; Cytochrome P450 2C9 (Homo sapiens), P11712; activation factor at 5 µM; actives 1.4% (n = 96,000); recombinant CYP2C9, luciferin-H conversion; stronger effect = higher value; factor 1 = untreated enzyme, 0 = blocked;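 active = activation factor of 2 or more for CYP2C9 at a 5 µM dose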
CYP2C19 activ – human CYP2C19 activators, primary screen, biochemical, luminescence; 96,000 tested, under 10 active; Cytochrome P450 2C19 (Homo sapiens), P33261; activation factor at 5 µM; recombinant CYP2C19, luciferin-H EGE luminescence; stronger effect = higher value; 0 = fully inhibited enzyme, 1 = untreated enzyme;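 active = activation factor of at least 2 at 5 µM in the primary screen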
PLAP act – PLAP enzyme activators, biochemical, luminescence, HTS | Alkaline phosphatase, placental type (Homo sapiens), P05187 | purified PLAP enzyme, luminescent substrate read-out; stronger effect = higher value | activation fold at 20 µM | actives 1.2% (n = 96,000); in the data active = activation fold above about 2
Target sequence (P05187 whole entry, looked up): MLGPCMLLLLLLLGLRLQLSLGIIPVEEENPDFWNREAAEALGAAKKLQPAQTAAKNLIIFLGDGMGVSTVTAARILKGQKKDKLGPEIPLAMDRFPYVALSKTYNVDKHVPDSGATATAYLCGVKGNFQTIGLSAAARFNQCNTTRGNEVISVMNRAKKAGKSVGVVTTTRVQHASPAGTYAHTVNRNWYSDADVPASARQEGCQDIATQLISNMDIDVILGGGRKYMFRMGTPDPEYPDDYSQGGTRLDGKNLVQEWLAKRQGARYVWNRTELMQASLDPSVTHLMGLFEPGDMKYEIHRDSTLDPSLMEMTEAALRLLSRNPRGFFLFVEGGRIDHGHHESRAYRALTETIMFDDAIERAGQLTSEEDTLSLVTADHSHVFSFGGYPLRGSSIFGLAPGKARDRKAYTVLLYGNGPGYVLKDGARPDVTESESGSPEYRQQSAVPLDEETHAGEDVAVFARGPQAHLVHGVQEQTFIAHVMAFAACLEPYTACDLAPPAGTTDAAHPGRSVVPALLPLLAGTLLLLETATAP
Hits are given with their value; n = inactive.

SMILES	CYP2C9 inhib	CYP2C19 inh	CYP2C9 activ	CYP2C19 activ	PLAP act
O=C(c1cc2sccc2n1Cc1ccccc1)N1CCCc2ccccc21	95	88	n	n	n
COC(=O)c1ccc(Cl)c(NC(=O)c2ccc(-c3ccccc3)cc2)c1	n	n	n	n	n
CC(C)(C)NC(=O)NC(=O)COC(=O)C1=COCCO1	n	n	n	n	n
CNS(=O)(=O)c1cc(OCC(N)=O)c(C)cc1Cl	n	n	2.4	n	n
CCN1CCCC1CNC(=O)C1CCN(Cc2nc(-c3cccc(Br)c3)oc2C)CC1 (stereo not drawn)	n	n	n	n	n
CC[C@H](C)[C@H](NC(=O)c1ccc(Cl)cc1)C(=O)OCC(=O)c1ccc2c(c1)NC(=O)CO2	56	n	n	n	n
CCOC(=O)c1c(N)sc2c1CCC1C(=O)N(C3CCCCC3)C(=O)C21 (stereo not drawn)	90	91	n	n	n
O=C(CN1CCN(Cc2ccccc2)CC1)NC(=O)NCc1ccco1	n	n	n	n	n
COC(=O)c1ccc(NC(=O)C(C)Oc2ccccc2)cc1 (stereo not drawn)	83.6	n	n	n	n
COCCNCC(=O)NCC12CC3CC(CC(C3)C1)C2	n	n	n	n	n
CCOC(=O)c1cc2c(C(F)(F)F)cc(-c3ccccc3)nc2o1	n	n	n	n	n
CCC(C)NC(=O)CSc1nc2c(sc(=S)n2Cc2ccco2)c(=O)n1-c1ccccc1 (stereo not drawn)	n	n	n	n	n
NCCOc1ccccc1-c1ccccc1	65.5	56.6	n	n	n
O=C(CN1C(=O)C2C3C=CC(C3)C2C1=O)NCc1ccc2c(c1)OCO2 (stereo not drawn)	n	n	n	n	n
c1ccc(-c2noc(-c3cccc4ccccc34)n2)cc1	n	n	n	n	n
O=C(NCCCN1CCOCC1)c1cc(-c2ccc(O)cc2)on1	n	n	2.2	n	n
Cc1ccc(C2CC(c3cccs3)=NN2C(=O)c2ccc(Br)o2)cc1 (stereo not drawn)	n	n	n	n	n
Clc1ccccc1OCCCCN1CCCC1	n	n	n	n	n
Cc1cc(NC(=O)Cn2nnc3sc4c(c3c2=O)CCC(C(C)(C)C)C4)no1 (stereo not drawn)	57	n	n	n	n
O=C1C2C3C=CC([C@@H]2C(=O)N1C1CC1)[C@H]1C(=O)N(C2CC2)C(=O)C31 (stereo partly drawn)	n	n	n	n	n
Cc1ccccc1NC(=O)CCn1c(=O)oc2ccccc21	n	n	n	n	n
COc1ccc(C(=O)Nc2cc3c(cc2C#N)OCO3)cc1S(=O)(=O)N1CCN(C)CC1	n	n	n	n	n
Cc1ccc(C(=O)Nc2ccc(CC(=O)O)cc2)o1	n	n	n	n	n
O=C(N/N=C\c1ccc(Cl)cc1Cl)c1sccc1-n1cccc1	51	n	n	n	n
CCN(C1CCCCC1)S(=O)(=O)c1cc(C)ccc1OC	94	86	n	n	n
SMILES	CYP2C9 inhib	CYP2C19 inh	CYP2C9 activ	CYP2C19 activ	PLAP act
Cc1ccc(-c2noc(CN(C(=O)CCN3C(=O)c4ccccc4C3=O)C(C)C)n2)cc1	n	n	n	n	n
CCN(CCCNc1ncnc2nc[nH]c12)c1cccc(C)c1	78.0	83.0	n	n	2.1
CCN(CC)S(=O)(=O)c1ccc2oc(C(=O)NCC3COc4ccccc4O3)c(C)c2c1 (stereo not drawn)	75.5	n	n	n	n
Cc1cc(NS(=O)(=O)c2ccccc2)cc(Cl)c1O	n	100.1	n	n	n
COc1ccc(S(=O)(=O)N/N=C(/C)c2ccc(Cl)cc2)cc1	79	84	n	n	n
O=C(CN(c1ccc2c(c1)OCCO2)S(=O)(=O)c1ccccc1)NCc1ccco1	62	71	n	n	n
C=CCn1c(SCc2ccccc2C#N)nnc1-c1ccccc1O	n	98	n	n	n
COC(=O)COc1ccc(S(=O)(=O)NCCC2=CCCCC2)cc1	68.6	95.2	n	n	n
O=C(CS(=O)c1cccc(C(F)(F)F)c1)Nc1ccc(Cl)cc1Cl (stereo not drawn)	n	99.6	2.1	n	n
COCC(C)NC(=O)C1CC(c2cccc(Br)c2)=NO1 (stereo not drawn)	n	n	2.1	n	n
Cc1nn(C)c(C)c1/C=N/N=C1\CCC2C3CCc4cc(O)ccc4C3CCC12C (stereo not drawn)	n	n	n	n	n
Cc1onc(-c2ccccc2)c1C(=O)N1CCCN(C(=O)c2c(-c3ccccc3)noc2C)CC1	n	n	n	n	n
Cc1ccc(-c2noc(CCC(=O)NCC3CCN(Cc4cccc(C)c4)CC3)n2)cc1	n	n	n	n	n
Cc1ccc2oc(=O)c3cnn(CC(=O)N4CCCc5ccccc54)c3c2c1	55	n	n	n	n
CCOC(=O)c1ccc(Oc2cc(C)nc(SC)n2)cc1	n	n	n	n	n
COc1ccc(N=Cc2c(O)[nH]c3ccccc23)cc1	n	n	n	n	n
COc1ccc(C(CNC(=O)c2cc(C)oc2C)N2CCOCC2)cc1 (stereo not drawn)	n	60	n	n	n
O=C(c1cccnc1)N1CCN(S(=O)(=O)c2ccc3ccccc3c2)CC1	n	n	n	n	n
Cc1cc2oc(C(=O)N(Cc3ccco3)C3CCS(=O)(=O)C3)cc(=O)c2cc1Cl (stereo not drawn)	n	n	n	n	n
CCSc1nnc(NC(=O)C2CCCN(S(=O)(=O)c3cnc[nH]3)C2)s1 (stereo not drawn)	74.0	n	n	n	n
CCOC(=O)c1nnn(-c2nonc2N)c1CSc1ccc(C)cc1	51	79	n	n	n
CC(C)C(NC(=O)CSc1ccc(Cl)cc1)C(C)C	66	100	n	n	n
C=CCSc1nnc2c(n1)OC(c1c(C)[nH]n(-c3ccccc3)c1=O)Nc1ccccc1-2 (stereo not drawn)	72	n	n	n	n
CN=C1SC(CC(=O)Nc2ccc(N3CCOCC3)cc2)C(=O)N1C (stereo not drawn)	n	n	n	n	n
Cc1c(C(=O)NCC2CCCO2)oc2ccc(S(=O)(=O)N3CC(C)CC(C)C3)cc12 (stereo not drawn)	58.9	n	n	n	n
SMILES	CYP2C9 inhib	CYP2C19 inh	CYP2C9 activ	CYP2C19 activ	PLAP act
CCOC(=O)c1oc2ccccc2c1N	n	87	n	n	n
CN(Cc1ccccc1)S(=O)(=O)c1ccc(NS(=O)(=O)Cc2ccccc2)cc1	94	94	n	n	n
CC1CCCCC1NC(=O)c1ccc(S(=O)(=O)N2CCCC2)cc1 (stereo not drawn)	n	n	n	n	n
O=C1c2ccccc2C(=O)N1Cc1nc2ccccc2c(=O)n1CCCn1ccnc1	91.7	87.5	n	n	n
CCn1cc(C(=O)NCCN(C)CCc2ccccc2)c(=O)c2cc(S(=O)(=O)N(C)C)ccc21	75	n	n	n	n
O=C(Oc1nsnc1N1CCOCC1)c1ccccc1	n	64.4	n	n	n
O=C(Nc1ccccc1N1CCN(C(=O)c2ccc(Cl)cc2)CC1)c1cc2ccccc2o1	91.8	75.1	n	n	n
CN1CCN(c2ccc([N+](=O)[O-])cc2/C=N/NC(=O)c2ccc(F)cc2)CC1	57.6	64.4	n	n	n
